FUS yeast rescue = suppressors of FUS proteinopathy in yeast | Potency, µM (highest dose often 76.6 µM), most hits filed as activators | 390,000 tested, 0.24% active | AID 1347120 | S. cerevisiae FUS-expressing, growth rescue, OD600, 24 h; note: nearly all actives have a fitted effect of over 55% in size
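Yeast FUS proteinopathy model; galactose-induced FUS (2%), starting OD 0.005. Cpds in dilution series, 24hr, 30C, 99% humidity. Abs 600 nm growth. Pos ctrl CP55940 (top 92uM final); neg ctrl DMSO.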
Abeta rescue = restores growth of yeast expressing A-beta42 peptide. yeast expressing A-beta42, growth rescue, OD600, 48 h; response scale: 0% DMSO, 100% iron-clioquinol control. 410,000 tested, 0.063% active. Potency, µM (series often up to 46.1 µM), most hits filed as activators; note: nearly all actives have a fitted effect of over 55% in size
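Yeast A-beta toxicity model in growth medium with pinned compounds, 48 h at 30 C; growth read as absorbance at 600 nm. Normalized to FeCl3/clioquinol equimolar mix (positive) and DMSO (negative).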
aSyn yeast inh = inhibitors of alpha-synuclein toxicity in yeast; Yeast expressing alpha-synuclein, growth rescue, BacTiter-Glo, 24 h; Potency, µM (doses to about 46.1 µM), most hits filed as activators; 370,000 tested, 0.14% active; AID 652106; note: nearly all actives have a fitted effect of over 65% in size
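Galactose-induced alpha-syn yeast (OD600=0.02, raffinose-pregrown) + pinned cpd, 24 hr, 30 deg C; growth by BacTiter-Glo luminescence. Growth restoration scores as activation.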
TDP-43 yeast inh = TDP-43 toxicity inhibition in yeast. TDP-43 expressing yeast growth rescue, BacTiter-Glo, 24 h. Potency, µM (top dose mostly 46.1 µM), usual class: activators. 410,000 tested, 1.8% active. AID 652104; note: nearly all actives have a fitted effect of over 50% in size
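Yeast cells expressing TDP-43 under galactose induction are exposed to compounds for 24 hr at 30 deg C. BacTiter-Glo luminescence measures growth, so protective compounds score as activators.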
Of the large screens only hits and unclear results are named; the others gave an inactive call; ! = a repeat was not active. Compounds with a hit are over-represented: about 2.1% of the library has one in this group of screens. Calls come from the whole dose curve; as a rule, active = well fitted curve in the direction sought with a large enough effect; inconclusive = small, poorly fitted or top-dose-only effect, or another doubt; inactive = no such curve, though single readings can be large; an effect the other way counts as inactive or inconclusive.

O=C(NCc1ccc(Cl)c(Cl)c1)c1cc(C2CCCCN2C(=O)CCc2ccccc2)on1 (centres undefined)	FUS yeast rescue inconclusive, aSyn yeast inh inconclusive
CCCc1cc(-c2nc(N)ncc2-c2csc(C)n2)c(O)cc1OC	TDP-43 yeast inh 13µM
O=C(Nc1ccccc1Cl)C1CCCN(c2ncnc3c2nc2n3CCCCC2)C1 (centres undefined)	TDP-43 yeast inh 14µM
CC(=O)N(C)c1ccc(NC(=S)NC(=O)/C=C/c2ccco2)cc1	FUS yeast rescue 35µM
COc1ccccc1CNc1cc(-c2ccccc2)ccc1OC	TDP-43 yeast inh 13µM (no result: FUS yeast rescue)
O=C(Nc1nccs1)c1ccc(COc2ccccc2)o1	none
CCSc1nc2ccccc2n1Cc1ccccc1F	TDP-43 yeast inh 14µM
COc1ccc(OC)c(C2C(C(=O)c3ccc(C)o3)=C(O)C(=O)N2c2cc(C)on2)c1 (centres undefined)	FUS yeast rescue 32µM
COC(=O)C1CCN(C2CN(Cc3ccc(F)cc3)S(=O)(=O)C2)CC1 (centres undefined)	none
O=C(/C=C/c1ccco1)NC(=S)Nc1ccccc1N1CCCC1	FUS yeast rescue inconclusive, Abeta rescue inconclusive, TDP-43 yeast inh 22µM
O=C(N/N=C/c1cccc(Oc2ccccc2)c1)c1ccncc1	TDP-43 yeast inh 13µM
Cc1ccc(Nc2nc3ccccc3c3nnc(C)n23)cc1Cl	none (no result: aSyn yeast inh)
COc1ccc(C2=CC(=O)C[C@H](c3ccc(OC)cc3)C2)cc1	FUS yeast rescue inconclusive, TDP-43 yeast inh 14µM
O=C(O)CC(C(=O)O)C(=Cc1ccccc1)c1ccccc1 (centres undefined)	none
CCS(=O)(=O)N1CC(=O)N(c2cc(C)ccc2C)C(C)(C(=O)NC2CCCCC2)C1 (centres undefined)	none (no result: aSyn yeast inh)
O=C(Nc1ccon1)c1cc2c(s1)CCCCCC2	TDP-43 yeast inh 12.6µM
CCn1c(=O)c2cc(C(=O)N3CCOCC3)sc2c2ccccc21	none
Fc1ccc(C[n+]2csc3ccccc32)cc1	TDP-43 yeast inh 28µM (no result: FUS yeast rescue)
NC(=O)C1CCCN1S(=O)(=O)c1ccc2ccccc2c1 (centres undefined)	none
O=C(NC1CCCCC1)C1c2ccccc2OCC(=O)N1Cc1ccccc1 (centres undefined)	none
CC1CCc2nc(NC(=O)CN3CCN(c4ccc(F)cc4)CC3)sc2C1 (centres undefined)	FUS yeast rescue inconclusive, TDP-43 yeast inh 16µM
COC(=O)c1ccc(OCC2c3cc(OC)c(OC)cc3CCN2C(=O)c2ccc(F)cc2)cc1 (centres undefined)	FUS yeast rescue inconclusive, TDP-43 yeast inh 35µM
O=[N+]([O-])c1cccc(C(=S)N2CCN(c3ccccc3F)CC2)c1	TDP-43 yeast inh inconclusive
CCn1c(=S)[nH]c2cc(Cl)ccc21	Abeta rescue 13µM
Cc1cccc(N2CCN(C(=O)CCCn3ncn4c(cc5occc54)c3=O)CC2)c1C	TDP-43 yeast inh 15.8µM (no result: aSyn yeast inh)
CCOc1ccc(S(=O)(=O)N2CCOCC2)cc1NC(=O)CSCC(=O)Nc1ccc(OC)cc1	none (no result: FUS yeast rescue)
CC1(C(=O)NCc2ccc(C(F)(F)F)cc2)CCN1Cc1ccc(-c2ccccc2)o1 (centres undefined)	FUS yeast rescue inconclusive, aSyn yeast inh 16µM
CC12CCC(C)(c3nc4ccccc4nc31)C2(C)C	none
Nc1nc2ccc(Cl)cc2o1	aSyn yeast inh inconclusive (no result: FUS yeast rescue)
Clc1ccccc1Nc1ncnc2c1nc1n2CCCCC1	TDP-43 yeast inh 18µM (no result: aSyn yeast inh)
Clc1ccc(-c2nnc(C3CC3)o2)cc1	none
CCOC(=O)N(O)c1ccc(C=Cc2ccccc2)cc1	TDP-43 yeast inh 14.1µM (no result: FUS yeast rescue)
CC1=NN(/C(=N\c2nnc(C)s2)Nc2ccc(C)cc2)[C@H](c2ccc(C)cc2)S1	TDP-43 yeast inh 13µM
O=C(Nc1ccc(F)cc1)C1CCCCC1	none
CCOC(=O)C1CCN(S(=O)(=O)c2cc(-c3onc(C)c3C)ccc2OC)CC1	FUS yeast rescue inconclusive, TDP-43 yeast inh 25µM (no result: aSyn yeast inh)
Cc1nc2ccccc2n1CCc1nc2c3ccccc3nc(SCc3cccc(F)c3)n2n1	none (no result: aSyn yeast inh)
Cc1ccc(C(=O)N/C(=C\c2ccccc2)C(=O)NCc2cccnc2)cc1	TDP-43 yeast inh 2µM
O=C(Nc1cccc(NC(=O)c2ccccc2)n1)c1ccccc1	TDP-43 yeast inh 11µM
O=C(NC1CCCCC1)C(c1ccc(F)cc1)N(Cc1ccc2c(c1)OCO2)C(=O)c1cnsn1 (centres undefined)	none
CCC(C)CNC(=O)c1oc(=O)c2ccccc2c1-c1ccc(C)cc1 (centres undefined)	none (no result: Abeta rescue, aSyn yeast inh, TDP-43 yeast inh)
Oc1ccccc1Cc1c(O)ccc2ccccc12	TDP-43 yeast inh 15.8µM
COc1ccc(CCNC(=O)CCc2ccc(S(=O)(=O)NCC(C)C)cc2)cc1OC	none
FC(F)(F)c1cccc(NC(=S)NCc2ccccc2)c1	Abeta rescue inconclusive, TDP-43 yeast inh 14µM
CCOc1ccc(NC(=O)CSCc2cnn(-c3ccccc3)c2-n2cccc2)cc1	TDP-43 yeast inh 20µM
Cc1cc(C)n2nc(-c3cnn(C)c3C(F)(F)F)cc2n1	TDP-43 yeast inh 13µM
COc1cc(NS(=O)(=O)c2ccc(C)cc2)c2ncccc2c1	aSyn yeast inh inconclusive, TDP-43 yeast inh 11.2µM
O=C(CCc1nc2cccnc2n1Cc1cccs1)Nc1cccc(C(F)(F)F)c1	Abeta rescue inconclusive, TDP-43 yeast inh 25µM (no result: aSyn yeast inh)
Cc1nn(C(=O)c2ccccc2)c(C)c1S(=O)(=O)N1CCOCC1	none (no result: aSyn yeast inh)
CN(C)c1ccc(C(I)C(I)c2ccnc3ccccc23)cc1 (centres undefined)	none (no result: FUS yeast rescue, Abeta rescue, TDP-43 yeast inh)
COc1ccc(Cl)cc1NC(=O)c1c(NCc2cccnc2)sc2c1CCC(C)C2 (centres undefined)	TDP-43 yeast inh 22µM (no result: aSyn yeast inh)
CCC(=O)N(c1ccccc1)C1CCN(C(=O)C(Cc2ccccc2)NC(C)=O)CC1 (centres undefined)	none (no result: Abeta rescue, aSyn yeast inh, TDP-43 yeast inh)
COc1ccc(C2CC(C)(c3ccc(OC)cc3OC)Nc3ccccc3N2)c(OC)c1 (centres undefined)	none
COC(=O)c1ccc(NCc2cc(O)ccc2O)cc1O	none (no result: FUS yeast rescue)
Cc1nc2ccc(NC(=S)NCc3ccccc3)cc2nc1C	none
COc1ccc(C(=O)/C=C/Nc2ccc(S(N)(=O)=O)cc2)cc1OC	none
Nc1cc(N2CCCCC2)c([N+](=O)[O-])cc1Cl	TDP-43 yeast inh inconclusive (no result: FUS yeast rescue)
Cc1ccccc1Cn1cnc2c([N+](=O)[O-])c(C)c(C)cc21	TDP-43 yeast inh 13µM
Cc1ccc(NC(=S)NCc2ccccc2)cc1C	TDP-43 yeast inh 13µM
Cc1cc(C)n(-c2cc(C(C)(C)C)nc3c(-c4ccccc4)cnn23)n1	TDP-43 yeast inh 14µM

Screens (PubChem BioAssay)
